Measurements from PubChem BioAssay AID2315 (National Center for Advancing Translational Sciences (NCATS), 2010).
Among all 290,000 compounds or so, about 27,000 (9.3%) were called active. Rule as the data show it: active = inhibition mostly above about 28% (no sharp cut-off); inactive = mostly below about 43%. Shown is part of a subset that was picked to be rich in actives.

test: A qHTS for Small Molecule Inhibitors of Shiga Toxin; conditions: Vero cells, Shiga toxin protein synthesis inhibition reporter; at 38.7 µM, active compounds read high; also: 0% is about no effect

SMILES	inhibition
O=C(Cc1ccccc1)Nc1cccc(C(=O)N/N=C/c2ccco2)c1	23.9% (inactive)
COc1ccc(NC(=O)CC(NC(C)c2ccccc2)C(=O)O)cc1 (centres undefined)	-9.37% (inactive)
COc1ccc(S(=O)(=O)N2CCC(C(=O)NCCC(=O)NCc3cccc(OC)c3)CC2)cc1	-13% (inactive)
Cn1sc(=O)c2cc(S(=O)(=O)NC3CC3)ccc21	-7.9% (inactive)
CCC(=O)NC(=S)Nc1ccc(NC(=O)c2ccco2)c(Cl)c1	46.1% (inactive)
CCc1ccc(C(CNc2nc(C(F)(F)F)nc3ccccc23)N(C)C)cc1 (centres undefined)	-12.5% (inactive)
Cc1ccc(-c2cn3cc(C)ccc3n2)cc1	-49.3% (inactive)
O=C(CN1CCN(S(=O)(=O)/C=C/c2ccccc2)CC1)Nc1ccc(N2CCOCC2)cc1	-7.43% (inactive)
O=C(Nc1ccon1)c1sc2ccccc2c1Cl	88% (active)
CC(=O)Nc1ccc(S(=O)(=O)N2CCC(NC(=O)c3ccccc3)CC2)cc1	37.8% (inactive)
Cc1cc(NC(=O)Nc2ccc(Cl)cc2)n(-c2ccccc2)n1	15.7% (inactive)
O=C(Nc1cccc2ccccc12)N1CCN(Cc2ccc3c(c2)OCO3)CC1	-3.81% (inactive)
O=C(OCC(=O)c1cccs1)c1ccc([N+](=O)[O-])o1	41.9% (inactive)
CCn1c(SCC(=O)Nc2ccc3c(c2)OCCO3)nnc1C(C)C	23.4% (inactive)
S=C(NCc1ccco1)NCc1ccccc1Cl	12.9% (inactive)
CN(c1ccccc1)S(=O)(=O)c1ccc(Cl)c(C(=O)NCCc2c[nH]c3ccccc23)c1	1.16% (inactive)
Cc1c(C)c2ccc(OCC(=O)N3CCC(C(=O)O)CC3)c(C)c2oc1=O	-1.33% (inactive)
COc1cc(OC)c(S(=O)(=O)Nc2ccccc2C(=O)O)cc1S(=O)(=O)Nc1ccccc1C(=O)O	7.19% (inactive)
C=CCN(c1ccc(C(=O)Nc2cc(C)cc(C)c2)cc1)S(C)(=O)=O	1.49% (inactive)
COc1ccc(NCCc2ccccn2)cc1	85% (active)
O=C(/C=C\c1ccc2c(c1)OCO2)NC1(C(=O)Nc2ccc3c(c2)OCCO3)CCCCC1	-4.85% (inactive)
COCCCNS(=O)(=O)c1cccc(S(=O)(=O)c2cccc(S(=O)(=O)NCCCOC)c2)c1	-4.92% (inactive)
CN1CCN(C(=O)/C(=C\c2ccc3c(c2)OCO3)NC(=O)c2cccs2)CC1	-3.92% (inactive)
Cc1ccc(-c2nc3ccccc3[nH]c2=O)cc1	21.4% (inactive)

SMILES	inhibition
Cc1cnc(C(=O)N2CCCC(N3CCN(c4ccccc4F)CC3)C2)cn1 (centres undefined)	-6.28% (inactive)
COc1ccc(N2CCC(N3CCN(C)C(CCO)C3)CC2)cc1 (centres undefined)	0.592% (inactive)
O=C(NCCCN1CCOCC1)c1ccccc1NS(=O)(=O)c1ccc(F)cc1	43.2% (inactive)
COc1cccc(-c2cc(C(=O)N3CCN(c4ccccc4OC)CC3)no2)c1	-4.9% (inactive)
CSc1nnc(C2CCCN(CC(=O)Nc3ccccc3N3CCOCC3)C2)n1C(C)C (centres undefined)	-9.97% (inactive)
Cc1cc(C(=O)COC(=O)CNC(=O)c2ccc(F)cc2)c(C)n1Cc1ccco1	109% (active)
COc1ccccc1NC(=O)N1CCCC1C(=O)NCc1cccs1 (centres undefined)	-1.36% (inactive)
CCOc1ccc(NC(=O)COc2ccc(S(=O)(=O)N3CCCC3)cc2)cc1	22.6% (inactive)
O=C(N/N=C/c1ccc(O)cc1)/C(=C/c1ccc([N+](=O)[O-])cc1)NC(=O)c1ccccc1	3.28% (inactive)
CCOC(=O)c1c(C)[nH]c2c1-c1ccccc1C(=O)C2=O	31.2% (inactive)
COc1ccc(-n2nc(C(=O)NCC(=O)N3CCCCCC3)c3ccccc3c2=O)cc1Cl	-9.59% (inactive)
Cn1c(=O)n(C)c2cc(C(=O)Nc3ccc4c(c3)OCO4)ccc21	33.6% (active)
COc1ccc(C(C(=O)NCC2CCCO2)N(C(=O)Cn2nnc3ccccc32)c2ccc(NC(C)=O)cc2)cc1OC (centres undefined)	-9.93% (inactive)
C[C@@H]1O[C@@H](OC[C@H]2O[C@@H](Oc3cc(O)c4c(c3)O[C@H](c3ccc(O)c(O)c3)CC4=O)[C@H](O)[C@@H](O)[C@@H]2O)[C@H](O)[C@H](O)[C@H]1O	-8.25% (inactive)
CC1C/C(=N/NC(=O)c2cccs2)CC(C)(C)C1 (centres undefined)	84.1% (active)
CCOc1cc(/C=N/NC(=O)CN2CCCCC2)ccc1O	-8.43% (inactive)
Oc1ccc(Br)cc1C=Nc1ccc2[nH]ncc2c1	-11.4% (inactive)
O=C(O)CCC(=O)Nc1ccc(OCC2CCCO2)cc1 (centres undefined)	4.1% (inactive)
O=C(NC(=S)Nc1ccccc1N1CCCCC1)c1ccc(F)cc1	-27.2% (inactive)
Cc1ccc(-c2csc(NNC(=O)c3ccccc3)n2)cc1	1.14% (inactive)
COc1cc(NC(=O)CCS(=O)(=O)c2ccc3c(c2)oc(=O)n3C)cc(OC)c1	15.8% (inactive)
Cc1ccc(NC(=O)c2cc3ccccc3o2)cc1	118% (active)
CC(=O)Nc1cccc(-c2csc(Nc3cccc(C)n3)n2)c1	103% (active)
Nc1cc(N2CCCCCC2)c2nonc2c1[N+](=O)[O-]	-13.9% (inactive)

SMILES	inhibition
CCc1nn(CCCC(=O)Nc2ccc(C)c(C)c2)c(=O)c2cc3occc3n12	-3.08% (inactive)
CCSc1ncc(Cl)c(C(=O)Nc2cc(C)ccc2C)n1	-1.29% (inactive)
O=C(c1ccc(S(=O)(=O)c2ccccc2)cc1)N1CCCCCC1	1.55% (inactive)
Cc1c(C(=O)Nc2cccc(-c3nnc4n3CCCCC4)c2)oc2ccccc12	35% (inactive)
CC1CCCC(C)N1C(=O)CSc1nnnn1C1CCCC1 (centres undefined)	53.7% (active)
O=C(N/N=C/c1ccoc1)c1ccc(Cl)cc1Cl	68.7% (active)
CCC(=O)N1CCc2cc(S(=O)(=O)CCC(=O)N3CCN(c4ccccc4F)CC3)ccc21	0.463% (inactive)
COc1ccc(CNC(=O)c2cc(=O)c3c(C)cc(C)cc3o2)cc1	-1.33% (inactive)
COc1ccc(-c2nnc(SCc3cccnc3)o2)cc1	48.5% (active)
CC(=O)N1CCC(C(=O)OCc2ccc(Cl)cc2)(c2ccccc2)CC1	-6.33% (inactive)
Oc1ccccc1C1=NN(c2ccccc2)C(c2ccccc2)C1 (centres undefined)	55.6% (active)
CC(C)(C)c1ccc(SCCc2ccncc2)cc1	69.1% (active)
Cc1ccc(NC(=O)C2CCCN2S(=O)(=O)c2cccc3cccnc23)c(C)c1 (centres undefined)	-11.1% (inactive)
CCN(CC)CCN(C(=O)c1cc(Cl)sc1Cl)c1nc2cc3c(cc2s1)OCO3	6.7% (inactive)
O=C(CN1C(=O)COc2ccccc21)NCCN1CCc2ccccc2C1	29.8% (inactive)
COc1cc(-c2c(-c3ccc4c(c3)OCO4)noc2C)ccc1F	48.8% (active)
CCn1c(CNC(=O)c2cc(OC)c(OC)c(OC)c2)cc2cc(C)ccc21	2.16% (inactive)
Cc1cc(CNC(=O)c2cccc([N+](=O)[O-])c2)c2ccccc2n1	54% (inactive)
Cc1nn(C)c(C)c1C(C)NC(=O)c1ccc(OC2CCN(Cc3ccccn3)CC2)cc1 (centres undefined)	8.35% (inactive)
CCOc1ccc(CN2CCN(Cc3c[nH]c4ccccc34)CC2)cc1	-7.52% (inactive)
CC(C)CC(CCc1ccccc1)OS(N)(=O)=O (centres undefined)	7.41% (inactive)
Cc1ccc(OCC(=O)NC(C)c2ccccc2)cc1C (centres undefined)	-6.99% (inactive)
O=c1[nH]c(=S)n(C2CC2)c(O)c1/C=N/N1CCOCC1	-6.68% (inactive)
COc1ccccc1C(=O)Nc1ccnn1C1CCN(C(=O)C(C)(C)C)CC1	20.1% (inactive)

SMILES	inhibition
CCOc1ccccc1NC(=O)CCc1nnc2ccc(NCc3ccco3)nn12	-9.81% (inactive)
Cc1cccc(NC(=O)C2CCN(C(=O)NC3CCCCC3)CC2)c1	-14.2% (inactive)
CNC(=O)[C@]1(C(F)(F)F)C[C@H](CCc2ccccc2)CCCO1	32.4% (inactive)
COc1ccc(C(=O)NCCNc2ccc([N+](=O)[O-])cn2)cc1	-3.6% (inactive)
COc1cccc(C(O)Cc2nc3ccccc3n2C)c1OC (centres undefined)	10.7% (inactive)
Cc1ccccc1NC(=O)NCC1CCN(Cc2cccc(Cl)c2)CC1	-1.26% (inactive)
CC1(C(=O)NCCc2c[nH]c3ccccc23)C=CC2(CCCCC2)N1C(=O)c1ccccc1 (centres undefined)	14.3% (inactive)
Cc1ccc2nc(SCc3cn4c(C)cc(C)nc4n3)[nH]c2c1	-3.11% (inactive)
O=C(c1ccc(F)cc1)n1c(=S)nc2ccccn21	82.6% (active)
COc1ccc(/C=C(\NC(=O)c2ccccc2)C(=O)NCCN2CCOCC2)cc1OC	1.37% (inactive)
Cc1cc(NC(=O)c2ccco2)c(=O)n(Cc2c(F)cccc2Cl)c1	1.74% (inactive)
O=C(Nc1ccc2c(c1)OCCO2)c1ccc(Cl)c(S(=O)(=O)N2CCCCC2)c1	147% (active)
Cc1ccc(F)c(NC(=O)CCc2ccccc2)c1	70.1% (active)
CCc1nn(CCCC(=O)NC(C)c2ccccc2)c(=O)c2cc3occc3n12 (centres undefined)	11.1% (inactive)
COc1ccc(-c2noc(-c3cccc(OC)c3OC)n2)cc1OC	64.7% (active)
COc1ccc(C)cc1NC(=O)CNCc1cccs1	-6.47% (inactive)
CCC(=O)N1c2ccc(S(=O)(=O)NCc3ccco3)cc2CC1C (centres undefined)	12.8% (inactive)
Cc1ccc2cc(C#N)c(SCC(=O)NCC3CCCO3)nc2c1C (centres undefined)	-7.12% (inactive)
Cc1ccc(CC(=O)Nc2cccc(C#N)c2)cc1	25.6% (inactive)
Cc1ccc(NC(=O)Nc2cccnc2)cc1	29% (active)
Cc1cccc(C)c1NC(=O)N1CC(C)OC(C)C1 (centres undefined)	-12.3% (inactive)
CC1CCN(C(=O)/C(=C\c2ccccc2)NC(=O)c2ccccc2)CC1	5.08% (inactive)
